Rows were chosen to be rich in hits. Some 10% of all compounds tested hit in one or more screens of this group.
Luc counter – Kinase-Glo luciferase inhibition (counter-screen). 200,000 compounds, 0.28% hits. Q27757. Potency, µM (series often up to 38.3 µM), for inactives: top-dose activity change, negative = inhibition, usual class: inhibitors. Kinase-Glo luciferase, ATP luminescence, 8 min. AID 1379; active means well fitted inhibition curve with a large enough effect; inconclusive means small, poorly fitted or top-dose-only effect; further: potency means the concentration at half of the fitted maximal effect; nearly all actives have a fitted effect of over 60% in size
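Substrate mix (final 50 mM imidazole pH 7.2, 50 mM KCl, 7 mM MgCl2, 10 uM ATP, 0.01% Tween 20, 0.05% BSA) plus pin-tool compound, then Kinase-Glo detection mix; 8 min ambient, luminescence read.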
HPGD inh – HPGD (human) dehydrogenase inhibition; Potency, µM, without a hit: at the top dose activity change, negative = inhibition, hits mostly inhibitors; 150,000 compounds, 4.3% hits; purified HPGD, NADH fluorescence kinetic, PGE2 substrate; AID 894; P15428; further: potency means the concentration at half of the fitted maximal effect
Target sequence (P15428 whole entry, looked up): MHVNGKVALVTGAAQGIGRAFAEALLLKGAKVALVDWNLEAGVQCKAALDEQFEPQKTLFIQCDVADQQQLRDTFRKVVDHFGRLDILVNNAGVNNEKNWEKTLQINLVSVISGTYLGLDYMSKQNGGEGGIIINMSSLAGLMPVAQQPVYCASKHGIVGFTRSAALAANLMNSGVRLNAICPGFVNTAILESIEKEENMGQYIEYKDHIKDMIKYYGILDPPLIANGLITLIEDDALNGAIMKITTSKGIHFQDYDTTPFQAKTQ
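20 nM HPGD preincubated 15 min at room temperature with compound in 50 mM Tris-HCl pH 8, 0.01% Tween 20. Started with 1 mM NAD+ and 30 uM prostaglandin E2; NADH fluorescence (360/450 nm) read 5 times over 30-s intervals, last minus first.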
LMNA splice mod – changes lamin A minigene splicing in HeLa cells. HeLa LMNA splicing GFP/RFP minigene ratio, 48 h. Potency, µM (doses to about 46.1 µM), inactives show at the top dose ratio change, negative = inhibition, most hits filed as inhibitors. 200,000 compounds, 0.01% hits; active means well fitted inhibition curve with a large enough effect in the signal ratio, with a control signal flat, not every such curve was filed as active; inconclusive means small, poorly fitted or top-dose-only effect, or effect the other way, or a change in a side signal; the % refers to the signal ratio; further: potency means the concentration at half of the fitted maximal effect
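S3 HeLa stable clones carrying a lamin A-EGFP splicing minigene plus DsRed2 were seeded at 600 cells/well in Opti-MEM with 2% FBS, pin-dosed and incubated 48 h at 37°C. Acumen cytometry (488 nm) gave the GFP/RFP total-intensity ratio.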
IMPase inh – membrane-permeable compound that blocks inositol monophosphatase; inhibition (IP1 accumulation), % at 46.1 µM; P97697; CHO-M1 cells, IP1 accumulation, HTRF TR-FRET ratio; AID 901; 120,000 tested, under 10 active; active means well fitted curve in the direction sought with a large enough effect in the signal ratio, not every such curve was filed as active; inconclusive means small, poorly fitted or top-dose-only effect, or a change in a side signal; inactive means no such curve, though single readings can be large or run the other way; the % refers to the signal ratio;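 further: cells stimulated with carbachol in lithium chloride buffer; plate controls were DMSO basal wells for no effect and reference inhibitor wells for full effect; higher means more IMPase inhibition seen as more IP1 and lower FRET ratio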
Target sequence (P97697 whole entry, looked up): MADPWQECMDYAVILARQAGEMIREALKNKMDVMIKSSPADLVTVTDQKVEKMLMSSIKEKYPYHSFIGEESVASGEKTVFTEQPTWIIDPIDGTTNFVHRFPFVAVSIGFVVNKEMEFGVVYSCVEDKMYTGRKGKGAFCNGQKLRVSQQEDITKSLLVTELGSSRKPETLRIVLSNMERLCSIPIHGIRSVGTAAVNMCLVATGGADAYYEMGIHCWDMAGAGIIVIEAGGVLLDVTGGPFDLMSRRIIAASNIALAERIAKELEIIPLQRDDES
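CHO-M1 cells (CHO stably expressing M1 receptor), compound up to 46 uM final, stimulated with carbachol (50 uM as added) in buffer with 50mM LiCl, pH 7.4, 30 min at 37C. Cytosolic IP1 read by TR-FRET; AC50 from Hill fits.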
PNC inhibitor – blocks assembly of the perinucleolar compartment; PC3M PTB-GFP, PNC prevalence imaging, 16 h; hits give low values; activity change (PNC), negative = inhibition, % at 10 µM; 140,000 compounds, 3.1% hits; AID 2417;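 active means readout at or below -70, meaning at least 70% loss of cells showing the perinucleolar compartment, a nuclear body marking cancer cells; inconclusive means readout between -30 and a set limit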;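 further: plate controls were DMSO wells for no effect and camptothecin positive control wells for full effect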
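Read-out is percentage of cells bearing a perinucleolar compartment, from automated 20x imaging of fixed, Hoechst-stained PC3M PTB-GFP cells. Cells were seeded 4 h, then exposed 16 h to compound (23 nl of library stock) in duplicate plates.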
ALDH1A1 block – inhibitors of human aldehyde dehydrogenase 1A1; 220,000 compounds, 7.3% hits; P00352; AID 1030; Purified ALDH1A1, NADH fluorescence, propionaldehyde substrate; Potency, µM (doses to about 75.3 µM), inactives show at the top dose activity, negative = inhibition, most hits filed as inhibitors;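 further: potency means the concentration at half of the fitted maximal effect; plate controls were no enzyme wells and a reference inhibitor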
* marks the source's active call; other numbers are inactive results; u = inconclusive; x = no result given; [ ] = remark or other dose. Unless noted, the call rests on the fitted dose curve; in most records, active means well fitted inhibition curve with a large enough effect (not every such curve was filed as active); inconclusive means small, poorly fitted or top-dose-only effect, or another doubt; inactive means no such curve, though single readings can be large or run the other way. Unless noted, on the % scale 0 is the no-effect control and ±100 the full control effect.

SMILES	Luc counter	HPGD inh	LMNA splice mod	IMPase inh	PNC inhibitor	ALDH1A1 block
COc1ccc(CCNC(=O)CC2SC(=NCCc3ccccc3)NC2=O)cc1OC (centres undefined)	4%	-1%	5%	x	u	14µM*
O=C(O)C1C2C=CC(C2)C1C(=O)Nc1ccc(C(=O)N2CCCCC2)cc1 (centres undefined)	1%	1.3µM*	1%	-4[1.84 µM]	8	u
O=C(NCCCN1CCOCC1)c1ccc(Cc2nc3ccccc3[nH]2)cc1	-2%	-6%	x	x	x	9%
CCOCCCNC(=O)C1CCC(CNS(=O)(=O)c2cccc3nsnc23)CC1 (centres undefined)	0%	25µM*	3%	-14	-10	3%
COc1ccc(-c2ccc(NS(=O)(=O)c3cc(C)c(C)cc3C)cc2)nn1	x	x	-22%[46 µM]	x	x	x
CCOC(=O)/C(C#N)=C/c1ccc(N2CCN(C)CC2)cc1	1%	-16%	0%	8	0	u
Fc1ccc(CNc2ncnc3c2c(-c2ccccc2)cn3-c2ccccc2)cc1	x	x	-22%[46 µM]	x	x	x
O=C(CSc1ncnc2ccccc12)NCc1ccco1	-2%	16µM*	-1%	-11[1.84 µM]	-26	22%
O=C1c2cccnc2C(Nc2ccccc2Br)N1Cc1ccco1 (centres undefined)	-7%	x	x	x	x	25µM*
CCCOc1ccc(Br)cc1/C=N/NC(=O)c1cc(OC)c(OC)c(OC)c1	0%	-11%	-7%	x	u	-4%
Cc1ccc(C(=O)Oc2oc(-c3ccccc3)nc2C=Nc2ccc(N(C)C)cc2)cc1	1%	-22%	-3%	x	u	u
Cc1ccc(C(CC(=O)c2ccco2)SCCO)cc1 (centres undefined)	-8%	-13%	u	-6	7	-10%
COC(=O)c1c(NC(C)=O)sc2c1CCCCC2	-3%	28µM*	13%	x	-3	16µM*
COc1cccc(CNC(=O)c2ccc3nc(-c4ccccc4)c(-c4ccccc4)nc3c2)c1OC	x	x	-12%[46 µM]	x	x	x
Cc1nnc(Sc2cc(C(=O)NCc3ccco3)c3ccccc3n2)s1	-2%	2.2µM*	u	4	-11	u
Cc1cc(C(=O)CCl)c(C)n1Cc1ccco1	-1%	x	x	x	x	0.1µM*
Cc1cccc(NC(=O)c2ccc(C3SCC(=O)N3CCc3ccccc3)cc2)c1 (centres undefined)	3%	u	u	5	32	u
CC1CN(C(=O)COC(=O)c2ccc(NC(=O)CC#N)cc2)CC(C)O1 (centres undefined)	1%	x	3%[46 µM]	x	x	6.3µM*
CCc1c(O)cc(=O)n(-c2ccccc2)c1-c1ccccc1	-1%	-7%	6%	x	-2	-8%
CCOC(=O)CSc1nc2c(sc3ccccc32)c(=O)n1CCO	x	x	-20%[46 µM]	x	x	x
CCOc1cc(C(=O)CCC(=O)OCC(=O)Nc2ccc(C)c(S(=O)(=O)N(C)C)c2)ccc1O	0%	x	-1%[46 µM]	x	x	28µM*
O=C(NCCCCc1ccccc1)C12CN(Cc3ccccc3)CC1C(c1ccc([N+](=O)[O-])cc1)=NO2 (centres undefined)	2%	-18%	-16%	10	22	11µM*
CCOc1ccc(S(=O)(=O)Nc2ccc(S(=O)(=O)N3CCCCC3)cc2)cc1	1%	-5%	-1%	-2	1	2.2µM*
